IL1B secr inh = blocks inflammasome-driven IL-1 beta release; AID 743279; THP-1 LPS/ATP IL-1B secretion, AlphaLISA, 16 h; active compounds read low; activity change, % at 57.5 µM; 360,000 tested, 4.7% active; in the data active = activity change below about -50%; inconclusive = mostly about -30% to -49%
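Secreted IL-1B measured by AlphaLISA bead assay after 16 h compound exposure of THP-1 cells; compounds (final up to 57.5 uM) added 1 h before LPS (250 ng/mL) and ATP (1.25 mM) stimulation; lower signal means less secretion.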
HT1080-NT tox = kills 2HG-producing HT-1080-NT fibrosarcoma cells | AID 686970 | HT-1080-NT fibrosarcoma viability, CellTiter-Glo ATP luminescence, 48 h | Potency, µM (doses to about 46.1 µM), hits mostly cytotoxic | 360,000 tested, 1.6% active;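 note: NT is the 2HG producing partner of a matched IDH1 knockdown line; nearly all actives have a fitted effect of over 55% in size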
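HT-1080-NT; 750 cells/well; 5% FBS RPMI; 48 h compound, 37 degrees C; CellTiter-Glo luminescence; curve fitting and curve-class assignment.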
HT1080 IDH1KD tx = kills HT-1080 cells with IDH1 knockdown. HT-1080 IDH1 knockdown viability, ATP luminescence, 48 h. AID 686971. 360,000 tested, 2% active. Potency, µM (top dose mostly 46.1 µM), usual class: cytotoxic
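Viability of IDH1-knockdown HT-1080 fibrosarcoma cells was assessed by CellTiter-Glo after 48 h at 37 °C with titrated compound; concentration-effect curves were classified by fit quality and response size.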
KB-V1 MDR tox = KB-V1 MDR subline cytotoxicity; KB-V1 MDR cells viability, CellTiter-Glo, 72 h; Potency, µM (highest dose often 46.1 µM), hits mostly cytotoxic; 400,000 tested, 3.4% active; note: nearly all actives have a fitted effect of over 60% in size
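Compound-treated KB-V1 multidrug-resistant cells, 72 h, 37 degrees C; viability by CellTiter-Glo. Fitted qHTS curves give the values.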
KB-3-1 cytotox = KB-3-1 parental cell cytotoxicity. Potency, µM (top dose mostly 46.1 µM), usual class: cytotoxic. 400,000 tested, 1.4% active. KB-3-1 viability, CellTiter-Glo ATP luminescence, 72 h; note: nearly all actives have a fitted effect of over 60% in size
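Cells are dispensed, compounds pinned in, plates held at 37 °C for 72 h, then CellTiter-Glo is added and luminescence read after 10 minutes. Cell line: parental KB-3-1 in phenol-red-free DMEM, 10% FBS.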
Hits are given with their value; i = inactive; ? = inconclusive; nt = no result given; [ ] = dose if it differs, or a comment. A selection: hits, their analogues and other compounds. The true share with any hit is near 8.8%. Unless noted, calls come from the whole dose curve; as a rule, active = well fitted curve in the direction sought with a large enough effect; inconclusive = small, poorly fitted or top-dose-only effect, or another doubt; inactive = no such curve, though single readings can be large; an effect the other way counts as inactive or inconclusive.

SMILES | IL1B secr inh | HT1080-NT tox | HT1080 IDH1KD tx | KB-V1 MDR tox | KB-3-1 cytotox
O=S(=O)(CCN1CCSCC1)c1ccc(Cl)cc1 | -73 | i | i | i | i
Cc1ccc(NS(=O)(=O)c2cccc(C(=O)N3CCN(c4ncccn4)CC3)c2)cc1 | i | i | i | 8.2µM | i
CC(C)Oc1cccc(NC(=O)C2CCN(S(=O)(=O)Cc3ccccc3)CC2)c1 | nt | nt | nt | i | i
COc1ccc(C(=O)/C=C/c2ccc(O)cc2)cc1 | -57.3 | i | i | i | i
O=C(CSc1ccc(-c2cccc([N+](=O)[O-])c2)nn1)N1CCCCCC1 | -54 | i | i | ? | i
O=c1c2ccccc2nc(-c2ccccc2)n1CCCn1ccnc1 | i | i | i | i | i
Cn1c2c(c(=O)[nH]c1=O)C(c1cccc(O)c1)C1=C(N2)c2ccccc2C1=O (configuration not stated) | i | i | ? | i | 16µM
O=C(Nc1ccc(Cl)c(NC(=O)c2cccs2)c1)c1ccco1 | i | i | i | i | i
O=C(Oc1ccc(-c2nnco2)cc1)N(c1ccccc1)c1ccccc1 | -79.1 | i | i | i | i
Cc1noc2ncnc(Sc3ccc(Br)cc3)c12 | -100.7 | i | ? | i | ?
Cn1nc(-c2ccccc2)c(CSc2ccccc2Cl)c1Cl | i | ? | ? | 11.6µM | ?
COCCSc1ccccc1C(=O)NCc1cccnc1 | -75.9 | i | i | ? | i
Cn1c(Cc2cccc3ccccc23)nnc1SCC(=O)N1CCN(c2ccccc2)CC1 | i | i | i | 15µM | i
CN(C)c1ccc(/C=C/C(=O)c2ccc(O)cc2)cc1 | -105.6 | i | i | i | ?
CCOc1ccc(-c2cc(C(=O)O)c3ccccc3n2)c(OCC)c1 | i | 14.1µM | 7.08µM | i | i
O=C(CCn1c(=O)sc2ccccc21)Nc1nccs1 | i | i | i | i | i
CCc1nc(C)cn1S(=O)(=O)c1cc(Br)ccc1OC | i | i | i | 16µM | i
Cc1n[nH]c(C)c1CCNC(=O)C1CCC(=O)N(CCc2cccc(F)c2)C1 (configuration not stated) | i | i | i | nt | nt
COc1cccc2c(N/N=C/c3ccccc3)cc(C)nc12 | i | i | i | i | i
Cc1ccc(N=C2NC(=O)/C(=C/c3cccnc3)S2)c(C)c1 | ? | ? | i | i | i
CCOc1ccccc1NC(=O)c1nnn(-c2ccc3c(c2)OCCO3)c1N | ? | i | i | i | ?
CCOC(=O)c1c(C)c(C(=O)NCc2ccco2)c(C)n1CC | i | i | i | i | i
CCCCN(C(=O)CSc1nc2ccccc2s1)c1c(N)n(CCCC)c(=O)[nH]c1=O | i | i | i | ? | i
N#Cc1cc2c(nc1SCc1cccnc1)CCCCC2 | -66 | i | i[9.24 µM] | ? | ?
O=C(Nc1ccc(Br)cc1)c1cccc(N2C(=O)C3CCCCC3C2=O)c1 (configuration not stated) | i | i | i | i | i
SMILES | IL1B secr inh | HT1080-NT tox | HT1080 IDH1KD tx | KB-V1 MDR tox | KB-3-1 cytotox
Cc1nnc2c(SC(C)C)nc3ccccc3n12 | i | ? | ? | ? | ?
O=C(NCC1CCN(Cc2cccc(Cl)c2)CC1)Nc1ccc(Cl)cc1 | -61 | ? | ? | ? | i
C/C(=N\NC(=O)Cc1ccccc1)c1ccc(Br)s1 | i | i | i | i | i
CCOC(=O)c1cc(-c2ccccc2)n(-c2cccc(C(=O)N(CC)c3ccccc3)c2)c1C | nt | nt | nt | i | i
Cn1c(C(c2cc3ccccc3n2C)c2cc3ccccc3n2C)cc2ccccc21 | nt | nt | nt | ? | 18µM
Cc1cccc(-c2cc3nc(C)cc(NCCCn4ccnc4)n3n2)c1 | -106 | ? | ? | i | i
CC(=O)c1ccc(N2CCN(C(=O)CCS(=O)(=O)c3ccc4c(c3)NC(=O)CS4)CC2)cc1 | i | i | i | i | i
